Experimental data published in PubChem BioAssay (NCI).
This is part of a sample that, as a whole, favours compounds with a hit. Of some 83,000 tested, about 20% had one in any assay.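 Assay: single dose, 48 h. Readout: percent growth (0 = no net growth; negative = cell death). Active: <10.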 Calls of active or inactive are those of the source.

Tests used:
Test in all cases: NCI-60 one-dose screen, 48 h (100 = growth as untreated, 0 = no growth, -100 = all killed)
Conditions in all cases: 10 µM unless noted
SR leukemia = tested on: SR leukemia
OVCAR-8 ovarian = tested on: OVCAR-8 ovarian
OVCAR-5 ovarian = tested on: OVCAR-5 ovarian
OVCAR-4 ovarian = tested on: OVCAR-4 ovarian
SK-OV-3 ovarian = tested on: SK-OV-3 ovarian
IGROV1 ovarian = tested on: IGROV1 ovarian
OVCAR-3 ovarian = tested on: OVCAR-3 ovarian
HS 578T breast = tested on: HS 578T breast
NCI/ADR-RES ovarian = tested on: NCI/ADR-RES ovarian
T-47D breast = tested on: T-47D breast
BT-549 breast = tested on: BT-549 breast
MDA-MB-435 melanoma = tested on: MDA-MB-435 melanoma
SW-620 colon = tested on: SW-620 colon
MCF7 breast = tested on: MCF7 breast
HCT-116 colon = tested on: HCT-116 colon
HCC-2998 colon = tested on: HCC-2998 colon
KM12 colon = tested on: KM12 colon
RPMI-8226 leukemia = tested on: RPMI-8226 leukemia

Measured: growth

CCCCCCCCCCCCCC1=NC(C)(C)CN1C(C)C
inactive: OVCAR-5 ovarian 39.7% | BT-549 breast 22.8%
active: SR leukemia -46.5% | OVCAR-8 ovarian -12.4% | OVCAR-4 ovarian 7.76% | SK-OV-3 ovarian -2.05% | IGROV1 ovarian -30.4% | OVCAR-3 ovarian -56.3% | HS 578T breast -28.1% | NCI/ADR-RES ovarian -12.4% | T-47D breast -22.3% | MDA-MB-435 melanoma -57.3% | SW-620 colon -67.2% | MCF7 breast -41.3% | HCT-116 colon -72.6% | HCC-2998 colon -90.6% | KM12 colon -75.5%

COc1cc(-c2nc(-c3ccc(-c4nc5ccc(F)cc5[nH]4)cc3)no2)cc(OC)c1OC
active: OVCAR-8 ovarian 5.86% | T-47D breast 8.56%
inactive: SR leukemia 32.5% | OVCAR-5 ovarian 72.9% | OVCAR-4 ovarian 30.9% | SK-OV-3 ovarian 85.5% | IGROV1 ovarian 47.3% | OVCAR-3 ovarian 36.6% | HS 578T breast 30.5% | NCI/ADR-RES ovarian 13.3% | BT-549 breast 35.7% | MDA-MB-435 melanoma 46.8% | SW-620 colon 55.3% | MCF7 breast 41.1% | HCT-116 colon 28.2% | HCC-2998 colon 81.5% | KM12 colon 11.5%

Fc1cc(-c2cnc3nonc3n2)c(Cl)cc1Cl
inactive: SR leukemia 86.5% | OVCAR-8 ovarian 97.3% | OVCAR-5 ovarian 88.6% | OVCAR-4 ovarian 59.6% | SK-OV-3 ovarian 98.5% | IGROV1 ovarian 77% | OVCAR-3 ovarian 10.3% | HS 578T breast 111% | NCI/ADR-RES ovarian 102% | T-47D breast 63.2% | BT-549 breast 99.7% | MDA-MB-435 melanoma 90.1% | SW-620 colon 38.7% | MCF7 breast 69.7% | HCC-2998 colon 103% | KM12 colon 88.2%
active: HCT-116 colon 7.65%

c1ccc(CCn2cccc2)nc1
inactive: SR leukemia 75.2% | OVCAR-8 ovarian 102% | OVCAR-5 ovarian 103% | OVCAR-4 ovarian 113% | SK-OV-3 ovarian 107% | IGROV1 ovarian 121% | OVCAR-3 ovarian 101% | HS 578T breast 120% | NCI/ADR-RES ovarian 105% | T-47D breast 94.7% | BT-549 breast 106% | MDA-MB-435 melanoma 114% | SW-620 colon 117% | MCF7 breast 101% | HCT-116 colon 101% | HCC-2998 colon 96.7% | KM12 colon 103%

O=C(O)c1ccccc1Oc1cc(-c2ccco2)nc(OCCN2CCOCC2)n1
inactive: RPMI-8226 leukemia 99.8% | OVCAR-8 ovarian 105% | OVCAR-5 ovarian 99.6% | OVCAR-4 ovarian 108% | SK-OV-3 ovarian 99.8% | IGROV1 ovarian 103% | OVCAR-3 ovarian 126% | HS 578T breast 112% | NCI/ADR-RES ovarian 99.7% | T-47D breast 97.2% | BT-549 breast 96.6% | MDA-MB-435 melanoma 101% | SW-620 colon 115% | MCF7 breast 102% | HCT-116 colon 97.9% | HCC-2998 colon 108% | KM12 colon 111%

O=C1OCC2=C1C(c1ccccc1)c1cc3c(cc1N2CCO)OCO3 (stereo not given)
active: SK-OV-3 ovarian 6.79% | OVCAR-3 ovarian 3.99% | NCI/ADR-RES ovarian -20.4% | T-47D breast 1.16% | MDA-MB-435 melanoma 2.96% | MCF7 breast -11.1% | HCT-116 colon 7.22%
inactive: RPMI-8226 leukemia 46.4% | OVCAR-8 ovarian 63.3% | OVCAR-5 ovarian 46.8% | OVCAR-4 ovarian 52% | IGROV1 ovarian 39.5% | HS 578T breast 23.1% | BT-549 breast 43.9% | SW-620 colon 23.6% | HCC-2998 colon 24.5% | KM12 colon 23.3%

O=C1C=CN2C(=O)CC=CC2[C@@H]1O (stereo not given in full)
inactive: RPMI-8226 leukemia 96.4% | OVCAR-8 ovarian 114% | OVCAR-5 ovarian 121% | OVCAR-4 ovarian 110% | SK-OV-3 ovarian 104% | IGROV1 ovarian 118% | OVCAR-3 ovarian 120% | HS 578T breast 121% | NCI/ADR-RES ovarian 106% | T-47D breast 90.4% | BT-549 breast 102% | MDA-MB-435 melanoma 124% | SW-620 colon 111% | MCF7 breast 96.5% | HCT-116 colon 96.5% | HCC-2998 colon 114% | KM12 colon 105%

C=C(COC(C)=O)[C@H]1CC/C(C)=C/CC/C(C)=C/CC[C@@]2(C)O[C@H]2C1
inactive: RPMI-8226 leukemia 180% | OVCAR-8 ovarian 103% | OVCAR-5 ovarian 99.2% | OVCAR-4 ovarian 115% | SK-OV-3 ovarian 125% | IGROV1 ovarian 103% | OVCAR-3 ovarian 121% | HS 578T breast 108% | NCI/ADR-RES ovarian 102% | T-47D breast 109% | BT-549 breast 105% | MDA-MB-435 melanoma 113% | SW-620 colon 112% | MCF7 breast 91.1% | HCT-116 colon 98.2% | HCC-2998 colon 112% | KM12 colon 98.6%

CN(C)c1ccc(/C=C\c2cccc[n+]2C)cc1
inactive: OVCAR-8 ovarian 28.6% | OVCAR-5 ovarian 49.5% | OVCAR-4 ovarian 34.1% | SK-OV-3 ovarian 42.2% | IGROV1 ovarian 68.8% | HS 578T breast 61.5% | NCI/ADR-RES ovarian 105% | T-47D breast 14.6% | BT-549 breast 20.1% | MDA-MB-435 melanoma 33.6% | SW-620 colon 22.4% | MCF7 breast 39.3% | HCT-116 colon 19.3% | HCC-2998 colon 35.7%
active: RPMI-8226 leukemia 3.96% | OVCAR-3 ovarian 9.08% | KM12 colon 6.97%

CSc1nc(N)c2[nH]c(-c3cc4ccccc4[nH]c3=O)nc2n1
inactive: RPMI-8226 leukemia 85.1% | OVCAR-8 ovarian 90.2% | OVCAR-5 ovarian 119% | OVCAR-4 ovarian 83.7% | SK-OV-3 ovarian 66.1% | IGROV1 ovarian 61.5% | OVCAR-3 ovarian 119% | HS 578T breast 94.6% | NCI/ADR-RES ovarian 94.8% | T-47D breast 72.9% | BT-549 breast 47.9% | MDA-MB-435 melanoma 102% | SW-620 colon 90.1% | MCF7 breast 65.7% | HCT-116 colon 53.9% | HCC-2998 colon 95% | KM12 colon 96.9%

O=C(Nc1cccc(C2=NCCN2)c1)c1ccc(N=Nc2ccc(C(=O)Nc3cccc(C4=NCCN4)c3)cc2)cc1
inactive: SR leukemia 87.5% | OVCAR-8 ovarian 37.5% | OVCAR-5 ovarian 76.6% | SK-OV-3 ovarian 77.3% | IGROV1 ovarian 58.8% | OVCAR-3 ovarian 77.4% | HS 578T breast 65.2% | NCI/ADR-RES ovarian 100% | T-47D breast 46.5% | BT-549 breast 69.1% | MDA-MB-435 melanoma 47.9% | SW-620 colon 70.7% | MCF7 breast 62.4% | HCT-116 colon 53.1% | HCC-2998 colon 79.4% | KM12 colon 72.8%

CC(C)[C@@H]1C=C2CC[C@H]3[C@](C)(CN)CCC[C@]3(C)[C@H]2CC1
active: MDA-MB-435 melanoma -23% | SW-620 colon -65.8% | MCF7 breast -44.3% | HCC-2998 colon -40.1%
inactive: RPMI-8226 leukemia 20.7% | OVCAR-8 ovarian 82.3% | OVCAR-5 ovarian 111% | OVCAR-4 ovarian 77.3% | SK-OV-3 ovarian 113% | IGROV1 ovarian 92.2% | OVCAR-3 ovarian 44.4% | HS 578T breast 74.6% | NCI/ADR-RES ovarian 106% | T-47D breast 53.8% | BT-549 breast 90.7% | HCT-116 colon 31.3% | KM12 colon 37.8%

O=c1c2cc(Br)cc(Br)c2nc(-c2ccc(Cl)cc2)n1/N=C/c1cccc(F)c1
active: OVCAR-4 ovarian -11%
inactive: SR leukemia 62.7% | OVCAR-8 ovarian 29.4% | OVCAR-5 ovarian 61% | IGROV1 ovarian 33.1% | OVCAR-3 ovarian 49.8% | HS 578T breast 35.2% | NCI/ADR-RES ovarian 40.3% | T-47D breast 48.8% | BT-549 breast 74.4% | MDA-MB-435 melanoma 78.8% | SW-620 colon 74.7% | MCF7 breast 52.5% | HCT-116 colon 18.5% | HCC-2998 colon 84% | KM12 colon 70.2%

CCCNCCC(C)=O
inactive: RPMI-8226 leukemia 108% | OVCAR-8 ovarian 106% | OVCAR-5 ovarian 101% | OVCAR-4 ovarian 107% | SK-OV-3 ovarian 116% | IGROV1 ovarian 118% | OVCAR-3 ovarian 116% | HS 578T breast 89.9% | NCI/ADR-RES ovarian 100% | T-47D breast 98.7% | BT-549 breast 106% | MDA-MB-435 melanoma 94.7% | SW-620 colon 97.6% | MCF7 breast 106% | HCT-116 colon 109% | HCC-2998 colon 99.6% | KM12 colon 112%

Cc1cc(Nc2c3ccccc3nc3ccccc23)ccc1NS(C)(=O)=O
inactive: OVCAR-5 ovarian 27.5% | OVCAR-4 ovarian 48.1% | SK-OV-3 ovarian 43.5% | IGROV1 ovarian 25.5% | OVCAR-3 ovarian 46.6% | HS 578T breast 52.4% | NCI/ADR-RES ovarian 57.7% | T-47D breast 45% | BT-549 breast 78.7% | MDA-MB-435 melanoma 36.8% | SW-620 colon 21.8% | MCF7 breast 27.4% | HCT-116 colon 13.7% | KM12 colon 40.5%
active: SR leukemia -6.9%

COC(=O)c1ccc2c(c1)nc(-c1cc3ccccc3[nH]c1=O)n2-c1cc(C(C)(C)C)[nH]n1
active: NCI/ADR-RES ovarian 2.6% | HCC-2998 colon -10.1%
inactive: RPMI-8226 leukemia 22% | OVCAR-8 ovarian 54% | OVCAR-5 ovarian 96.6% | OVCAR-4 ovarian 86.7% | SK-OV-3 ovarian 105% | IGROV1 ovarian 44.7% | OVCAR-3 ovarian 94.5% | HS 578T breast 39.3% | T-47D breast 59.3% | BT-549 breast 54.6% | MDA-MB-435 melanoma 46.4% | SW-620 colon 61.8% | MCF7 breast 58.1% | HCT-116 colon 51.1% | KM12 colon 44.3%

Cc1cc(O)ccc1Sc1ccccc1[N+](=O)[O-]
inactive: RPMI-8226 leukemia 82.5% | OVCAR-8 ovarian 97.1% | OVCAR-5 ovarian 99.6% | OVCAR-4 ovarian 90% | SK-OV-3 ovarian 101% | IGROV1 ovarian 90.6% | OVCAR-3 ovarian 96.1% | HS 578T breast 80% | NCI/ADR-RES ovarian 83% | T-47D breast 98.7% | BT-549 breast 93.2% | MDA-MB-435 melanoma 57.7% | SW-620 colon 90.2% | MCF7 breast 118% | HCT-116 colon 98.1% | HCC-2998 colon 97.5% | KM12 colon 91.1%

Nc1cc(C(=O)O)cc(C(=O)O)c1
inactive: SR leukemia 75.3% | OVCAR-8 ovarian 99.3% | OVCAR-5 ovarian 105% | SK-OV-3 ovarian 97% | IGROV1 ovarian 102% | OVCAR-3 ovarian 123% | HS 578T breast 113% | NCI/ADR-RES ovarian 112% | T-47D breast 97.1% | BT-549 breast 107% | MDA-MB-435 melanoma 108% | SW-620 colon 110% | MCF7 breast 99.8% | HCT-116 colon 101% | HCC-2998 colon 121% | KM12 colon 111%

Cn1cnc([N+](=O)[O-])c1S(=O)(=O)Oc1cccc2ccccc12
inactive: SR leukemia 17.5% | OVCAR-8 ovarian 73.3% | OVCAR-5 ovarian 82.3% | OVCAR-4 ovarian 81.3% | IGROV1 ovarian 36.9% | HS 578T breast 99.7% | NCI/ADR-RES ovarian 57.6% | BT-549 breast 99.9% | MDA-MB-435 melanoma 67.9% | MCF7 breast 44.8% | HCT-116 colon 17.8% | HCC-2998 colon 88.7% | KM12 colon 88.9%
active: SW-620 colon 7.26%
